This assay concerns the target VTCN1, Q7Z7D3.

A number with no mark means an inactive call. No rule for the calls is given here.

Sequence of VTCN1, Q7Z7D3 (Q7Z7D3 whole entry): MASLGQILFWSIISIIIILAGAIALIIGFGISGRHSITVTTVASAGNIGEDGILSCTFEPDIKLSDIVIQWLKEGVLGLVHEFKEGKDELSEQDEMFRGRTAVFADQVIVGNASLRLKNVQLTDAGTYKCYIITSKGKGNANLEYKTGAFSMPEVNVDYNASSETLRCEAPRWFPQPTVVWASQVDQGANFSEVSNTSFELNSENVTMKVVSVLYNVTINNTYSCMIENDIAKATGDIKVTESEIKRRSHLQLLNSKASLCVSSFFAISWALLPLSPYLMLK

B1: d4r4_design_ppi_129_dldesign_0_cycle1_af2pred (protein)
chain: MEKVTEARDVALEAAGILELAGIKVPEYRKELSEKAKEAIREVAEAGREALEKGEEEYEKLEKVAEKVYKEAKKKAEEALKKKE
On to B1, for which the “binding in a display sort” value is “not found”.

B2: d4r4_design_ppi_102_dldesign_0_cycle1_af2pred (protein)
chain: EEEKVKKAAEKAIKLAKETAEKAYKAAKKVKDKEYKEKFKEITLLALEAKALARAGKALGNKELVEAAKKLAEEAKEKLEKLEKEAE
As for B2, the “binding in a display sort” value is “not found”.

B3: d4r4_design_ppi_87_dldesign_0_cycle0_af2pred (protein)
chain: AEENKAEGAKEAAEDAIEAALKKAEEDPEEGLKAAEKVKERVKKRAEEVEETEYGKKVGKEIKKKAEKALKEIEKKAKAAKAAK
B3: the “binding in a display sort” value is “not found”.

B4: d4r4_design_ppi_222_dldesign_0_cycle1_af2pred (protein)
chain: SLEKLKEYLENAEKERKKVLEAAKEARELAKKGEEEEAKKYLGNAVTDARLNLNEAAYDAGLDTSIGNKLAKEFGAEGEKIFK
As to B4, the “binding in a display sort” value is “not found”.

B5: d4r4_design_ppi_123_dldesign_0_cycle0_af2pred (protein)
chain: SEAEKKTKEAAKLAYEAAKSNPEKGREYRKKAGELIATLSPEEAKKAAAEAQDAYAEGRAEKKLEELKKREEEK
For B5, the “binding in a display sort” value was “not found”.

B6: d4r4_design_ppi_225_dldesign_0_cycle0_af2pred (protein)
chain: AELRERAEAAERRFEAAKARLKEALEKGDKSRAYGEAFRLKHIAEVARRLAAEVRAAATTEEQRELAERLEELAREAEALAEEALKK
Turning to B6, the “binding in a display sort” value is “not found”.

B7: d4r4_design_ppi_229_dldesign_0_cycle0_af2pred (protein)
chain: EKEEKIKKAKELAEKAKELAKKLKEAGEKDLEKAKKLLKEAREAAKKAIELAKEAGDEELAKKASDEQAKAQEAYAEAKAK
Regarding B7, the “binding in a display sort” value is “not found”.

B8: d4r4_design_ppi_225_dldesign_0_cycle1_af2pred (protein)
chain: DELREQAERAKKRFEEAEKKLKEALEKGDKKEAIKYAERLKHLAEVAEKLAEEVEAAATNPETKELAERLKELAKRAKKLAEEALKK
As to B8, the “binding in a display sort” value is “not found”.

B9: d4r4_design_ppi_227_dldesign_0_cycle1_af2pred (protein)
chain: GFKTKATAESGYERMKSIYEAFAKLGPKSPIYKEGAEKMKEYAEKLKELENSTEEEIEKLSKEGIEVGKKLKAEAEAK
With B9, the “binding in a display sort” value is “not found”.

B10: d4r4_design_ppi_213_dldesign_0_cycle1_af2pred (protein)
chain: GALEEAKKLVEEAAKLAEEGKLEEAKEKLKKAMDLAAEHEDPEVVREIAREAKKIVELAEKKKKEKEEKEKKEK
For the molecule B10, the “binding in a display sort” value was “not found”.

B11: d4r4_design_ppi_58_dldesign_0_cycle1_af2pred (protein)
chain: MEELKKAEEEAKKAVEEAKKYAELIAEGKSEEGIEKIKKIAEELKKKGKETTPEAAKIYEKAVKEIAKIAHEGLEKRAEKEAK
On to B11, for which the “binding in a display sort” value was “not found”.

B12: d4r4_design_ppi_157_dldesign_0_cycle1_af2pred (protein)
chain: SKEEARKRGLESAEELKELVEEGIPVEAVGAIAASDVEWLMKYPYGEYAAEALIEALEKYNPVMGEKAREAYEEAKERKAK
For B12, the “binding in a display sort” value was “not found”.

B13: d4r4_design_ppi_90_dldesign_0_cycle1_af2pred (protein)
chain: MTKEEAERMIKILKERLEKIKKAGKEKGEEMQKIAKELEEALKKAEEAFKKDPEKAGAYFQEARQIAAEGEFKEK
Take B13: the “binding in a display sort” value was “not found”.

B14: d4r4_design_ppi_105_dldesign_0_cycle1_af2pred (protein)
chain: MEEIKKEVEETTKKAKEKLKELEKEAEKAGVKEAVEVAKKGKEKVEKLAKKAEKAVKEGNKNYALAKIDAIKDTTEAAEKQVKKLIKA
Take B14: the “binding in a display sort” value was “not found”.

B15: d4r4_design_ppi_128_dldesign_0_cycle1_af2pred (protein)
chain: SSAEQAAKLRAELDAAAAAAAAAIAAAAGLTPAAAAAASAATIAAYKATASALIDAAFELSSDYGRSIAKAAKEKLAALEAQAAALA
Turning to B15, the “binding in a display sort” value was “not found”.

B16: d4r4_design_ppi_128_dldesign_0_cycle0_af2pred (protein)
chain: ESEKKYKELKEELEKAYKEAKKAILEASKLKPEEAKKKMEEILEEFKKKAYELISKALEQSADYGRELAKLAQEYYKELEELAKKLL
As for B16, the “binding in a display sort” value was “not found”.

B17: d4r4_design_ppi_79_dldesign_0_cycle1_af2pred (protein)
chain: AGKAAYEKLKANMERREKKAEEAEKKDKKLGKFEAEKGIEFSKHAAEAAKKKAAEDPAYKEAAKYAKEAEEKFKKKLKELEK
As to B17, the “binding in a display sort” value is “not found”.

B18: d4r4_design_ppi_180_dldesign_0_cycle1_af2pred (protein)
chain: DDFEKALEELKKAGELLPEAAEIAEEAIKKATASKDLKEAAKILLEAAKKIAKIAKEAGNEEAAKAAAAAAQYARQLKAAA
With B18, the “binding in a display sort” value was “not found”.

B19: d4r4_design_ppi_123_dldesign_0_cycle1_af2pred (protein)
chain: AAEAAKAAAAAALAKKAAQSSPEKARAYRKEAGALIAELSPAAAAAAAAAAQDAYADGVAEKVLSELEEKKKKE
In the case of B19, the “binding in a display sort” value is “not found”.
